The results in this text go back to PubChem BioAssay.

For some assays here: Potency and affinity values are given separately. Calls of active or inactive are those of the source.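 How the source made its calls, unless noted: active means fitted half-maximal concentration within the tested range, moderate curve steepness, significant signal drop, and little compound fluorescence or bead-linkage interference; inactive means the rest.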

Assay [1] has as its target Cell division control protein 42 homolog (Homo sapiens) (UniProt P60953). The assay can be described thus: inhibition of fluorescent GTP binding to constitutively active Cdc42 – biochemical, multiplex bead flow cytometry, Bodipy-FL-GTP, dose response (AID 1333;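 active means fitted half-maximal concentration within the tested dose range, moderate curve steepness, a statistically real signal drop, and little compound fluorescence or tag-binding interference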). (A flow cytometer gives signals particle by particle.)
For assay [2] the target is unchanged. The assay can be described thus: inhibition of fluorescent GTP binding to wildtype Cdc42 – biochemical, multiplex bead flow cytometry, Bodipy-FL-GTP, dose response (AID 1334). The note with it: bead-based flow cytometry, Bodipy-FL-GTP binding to GST-Cdc42; at 100 µM (top of the series) unless noted.
The target of assay [3] is GTPase HRas (Homo sapiens) (UniProt P01112). Nature of the assay: Ras wt fluorescent GTP loading blockade – biochemical, wildtype, multiplex bead flow cytometry, dose response (AID 1335;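 active means fitted half-maximal concentration within 10 nM to 100 µM, steepness 0.5 to 2, significant signal drop, low assay interference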). Conditions: bead-based flow cytometry, Bodipy-GTP binding to GST-Ras; at 100 µM (top of the series) unless noted.
Chain of GTPase HRas (Homo sapiens) (P01112 whole entry, looked up): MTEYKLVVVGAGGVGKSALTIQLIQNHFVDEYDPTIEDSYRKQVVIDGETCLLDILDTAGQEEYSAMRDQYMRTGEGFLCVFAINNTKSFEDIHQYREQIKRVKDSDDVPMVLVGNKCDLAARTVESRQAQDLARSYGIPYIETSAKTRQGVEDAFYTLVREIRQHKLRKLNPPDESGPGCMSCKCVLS
The test system of assay [4] is Ras-related protein Rab-7a (dog), GTP binding. The assay can be described thus: blockers of fluorescent GTP binding to Rab7 – biochemical, wildtype, multiplex bead flow cytometry, dose response (AID 1336; call rule not given here).
Assay [5] concerns the target Ras-related C3 botulinum toxin substrate 1 (Homo sapiens) (UniProt P63000). Nature of the assay: inhibition of wildtype Rac1 nucleotide loading – biochemical, multiplex bead flow cytometry, dose response (AID 1340;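 active means dose curve with midpoint inside tested range, moderate steepness, plateau gap beyond fit error, low compound glow and bead-link interference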). Conditions: GST-Rac1 beads, Bodipy-FL-GTP binding; at 100 µM (top of the series) unless noted.
Assay [6] concerns the target GTPase HRas (Homo sapiens) (UniProt P01112). The assay can be described thus: blockade of GTP loading onto mutant Ras – biochemical, activated mutant, multiplex bead flow cytometry, dose response (AID 1341;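 active means dose-response curve with midpoint inside the tested range, moderate steepness, significant amplitude and little compound fluorescence or bead-attachment interference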;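 further: GST-tagged constitutively activated Ras mutant immobilized on beads and multiplexed with other GTPases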).

Chain of Cell division control protein 42 homolog (Homo sapiens) (P60953 whole entry, looked up): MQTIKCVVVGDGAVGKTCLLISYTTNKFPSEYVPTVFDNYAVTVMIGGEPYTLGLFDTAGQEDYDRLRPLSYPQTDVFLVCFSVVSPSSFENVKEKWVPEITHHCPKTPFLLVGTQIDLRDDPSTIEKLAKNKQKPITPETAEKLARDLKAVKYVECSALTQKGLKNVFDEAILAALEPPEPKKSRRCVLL

As to `CC(=O)NC1CC2CCCC(C1)N2C(=O)Nc1ccc(Cl)c(C(F)(F)F)c1` (centres undefined), the outcome in assay [1], in assay [4] and in assay [6] was inactive. The same molecule gave a fluorescence, percent of control (lower = inhibition) in assay [2] of 91.1%. This molecule gave a GTP binding, percent of control in assay [3] of 146%. In assay [5], the GTP binding signal, raw median fluorescence (lower = inhibition) (MCF (arbitrary fluorescence units)) was 174.
For the molecule `CCN(CC)c1ccc(-c2nn3c(-c4cccnc4)nnc3s2)cc1`, the call in assay [1], in assay [4] and in assay [6] was inactive. In addition, the fluorescence, percent of control (lower = inhibition) in assay [2] turned out to be 72.7%. This molecule came in with a GTP binding, percent of control in assay [3] of 46.9%. Also, in assay [5], the GTP binding signal, raw median fluorescence (lower = inhibition) (MCF (arbitrary fluorescence units)) amounted to 126.
For `CC(C)Cc1csc(NC(=O)c2ccccc2Cl)c1C(=O)O`, the result in assay [1] and in assay [4] was inactive. Moreover, the fluorescence, percent of control (lower = inhibition) in assay [2] was found to be 29.8%. For the same molecule, the GTP binding, percent of control in assay [3] was 74.3%. Besides, the GTP binding signal, raw median fluorescence (lower = inhibition) (MCF (arbitrary fluorescence units)) in assay [5] was 214.
With `COc1ccccc1Nc1nc(-c2c(C)nc3ncccn23)cs1`, the molecule was called inactive in assay [1], in assay [4] and in assay [6]. Besides, the fluorescence, percent of control (lower = inhibition) in assay [2] amounted to 26.5%. The molecule also gave a GTP binding, percent of control in assay [3] of 57.6%. Further, the GTP binding signal, raw median fluorescence (lower = inhibition) (MCF (arbitrary fluorescence units)) in assay [5] came to 117.
For the molecule `Cc1ccc(/C=C/C(=O)c2ccccc(=O)c2O)cc1C`, the molecule was classed as inactive in assay [1], in assay [4] and in assay [6]. The molecule also gave a fluorescence, percent of control (lower = inhibition) in assay [2] of 37.3%. For the same molecule, in assay [3], the GTP binding, percent of control stood at 81.8%. Further, the GTP binding signal, raw median fluorescence (lower = inhibition) (MCF (arbitrary fluorescence units)) in assay [5] came to 245.
For the molecule `O=C(C#Cc1ccccn1)c1ccc([N+](=O)[O-])cc1`, the molecule was called inactive in assay [1], in assay [4] and in assay [6]. The fluorescence, percent of control (lower = inhibition) in assay [2] was 51%. Also, the GTP binding, percent of control in assay [3] is 162%. In assay [5], this molecule displayed a GTP binding signal, raw median fluorescence (lower = inhibition) (MCF (arbitrary fluorescence units)) of 56.2.
Turning to `Cc1ccccc1-c1nnc(NC(=O)c2ccc(N3C(=O)CCC3=O)cc2)s1`, the outcome in assay [1], in assay [4] and in assay [6] was inactive. Further, the fluorescence, percent of control (lower = inhibition) in assay [2] was 48.6%. In assay [3], this molecule yielded a GTP binding, percent of control of 65.8%. The molecule also came in with a GTP binding signal, raw median fluorescence (lower = inhibition) (MCF (arbitrary fluorescence units)) in assay [5] of 236.
Take `O=C(COC(=O)C12CC3CC(CC(C3)C1)C2)Nc1nc2c(F)c(F)c(F)cc2s1`: the call in assay [1], in assay [4] and in assay [6] was inactive. In addition, the fluorescence, percent of control (lower = inhibition) in assay [2] turned out to be 44.1%. For the same molecule, the GTP binding, percent of control in assay [3] is 68.1%. The molecule also returned a GTP binding signal, raw median fluorescence (lower = inhibition) (MCF (arbitrary fluorescence units)) in assay [5] of 0.
Consider `COc1ccc(Nc2ccccc2C(=O)O)cc1`, for which the molecule was called inactive in assay [1], in assay [4] and in assay [6]. In assay [2], the fluorescence, percent of control (lower = inhibition) came out at 45.2%. The molecule further came in with a GTP binding, percent of control in assay [3] of 92.5%. In assay [5], this molecule had a GTP binding signal, raw median fluorescence (lower = inhibition) (MCF (arbitrary fluorescence units)) of 262.
Turning to `CCc1ccc(NC(=O)c2cc3c(C)nc4ccccc4c3o2)cc1`, the molecule was classed as inactive in assay [1], in assay [4] and in assay [6]. Also, the fluorescence, percent of control (lower = inhibition) in assay [2] came to 51.4%. Further, the GTP binding, percent of control in assay [3] amounted to 93.2%. This molecule also displayed a GTP binding signal, raw median fluorescence (lower = inhibition) (MCF (arbitrary fluorescence units)) in assay [5] of 261.
On to `Cn1c(=O)c2c(nc(N3CCc4ccccc4C3)n2C)n(C)c1=O`, for which the call in assay [1], in assay [4] and in assay [6] was inactive. Also, the fluorescence, percent of control (lower = inhibition) in assay [2] worked out at 36.7%. The molecule further came in with a GTP binding, percent of control in assay [3] of 76.9%. In assay [5], this molecule showed a GTP binding signal, raw median fluorescence (lower = inhibition) (MCF (arbitrary fluorescence units)) of 193.
Turning to `CC(C)(C)c1ccc(OCCSc2nc3ccccc3n2CC(=O)O)cc1`, the result in assay [1], in assay [4] and in assay [6] was inactive. In assay [2], this molecule gave a fluorescence, percent of control (lower = inhibition) of 52.3%. This molecule also displayed a GTP binding, percent of control in assay [3] of 87.1%. In assay [5], this molecule yielded a GTP binding signal, raw median fluorescence (lower = inhibition) (MCF (arbitrary fluorescence units)) of 35.4.
Regarding `COc1cc2[nH]c(=S)nc(NC3CCCCCC3)c2cc1OC`, the call in assay [1], in assay [4] and in assay [6] was inactive. The same molecule returned a fluorescence, percent of control (lower = inhibition) in assay [2] of 26.4%. In assay [3], this molecule displayed a GTP binding, percent of control of 60.9%. Also, in assay [5], the GTP binding signal, raw median fluorescence (lower = inhibition) (MCF (arbitrary fluorescence units)) is 148.
As to `COc1cccc(NC(=O)NCCCN2CCN(c3ccc(F)cc3)CC2)c1`, the call in assay [1], in assay [4] and in assay [6] was inactive. In assay [2], this molecule gave a fluorescence, percent of control (lower = inhibition) of 40.4%. The GTP binding, percent of control in assay [3] stood at 84.6%. This molecule also yielded a GTP binding signal, raw median fluorescence (lower = inhibition) (MCF (arbitrary fluorescence units)) in assay [5] of 255.
Take `CN(C)S(=O)(=O)c1ccc(C(=O)NNc2nc(-c3ccccc3)c3cc(Br)ccc3n2)cc1`: the molecule was classed as inactive in assay [1], in assay [4] and in assay [6]. The fluorescence, percent of control (lower = inhibition) in assay [2] turned out to be 31.2%. In assay [3], this molecule returned a GTP binding, percent of control of 71.7%. Further, the GTP binding signal, raw median fluorescence (lower = inhibition) (MCF (arbitrary fluorescence units)) in assay [5] is 166.
